Measurements as given in PubChem BioAssay (NCATS).
Inconclusive results are not listed. Where a call stands in place of a potency, no number is given. Active and inactive are the calls of the source. Calls follow the shape of the dose curve; as a rule, active = well fitted cell-killing curve with a large enough effect; inconclusive = small, poorly fitted or top-dose-only effect; inactive = no such curve, though single readings can be large or run the other way. *1 amine or outer side, *2 acyl side, *3 side chain or, on linkers, in order; H or OH if unused. Where a SMILES comes first, the peptide text is derived from it. Bridges are numbered along the chain shown (N, C = ends). [ ]: non-standard residue; d: D form. The star is where a group is joined. ξ: configuration not given here. X10 = NC1=NCCC(C(N[*:1])C(=O)[*:2])N1; ΔAla(3-NHCONH2) = NC(=O)NC=C(N)C(=O)O; pGlu = O=C1CC[C@@H](C(=O)O)N1; ξβ3hOrn = NCCCC(N)CC(=O)*; Dap = NC[CH](N)C(=O)O

Assay: qHTS of pediatric cancer cell lines to identify multiple opportunities for drug repurposing: Primary screen for Saos-2 cells (AID 1347097); also: nearly all actives have a fitted effect of over 40% in size
Details: Saos-2 viability, CellTiter-Glo ATP luminescence, 48 h; series mostly up to 46 µM
Excerpt: Drug repurposing or repositioning has been offered as a strategy for drug development in oncology programs. This approach has special potential for childhood cancers and other rare or orphan diseases, where the expected return on new drug development has been a disincentive to pharmaceuticals. […] In this project we exploit the poly-pharmacology of drugs to discover new indications via phenotypic screening of a panel of 19 well-characterized cell lines derived from solid tumors seen in children and adolescents. The goal is to identify approved drugs with previously unrecognized anticancer properties that has the potential to reveal new mechanisms and biological processes involved in carcinogenesis or drug resistance. We employed a titration-based paradigm (quantitative high-throughput screening or qHTS), where all compounds were tested at multiple concentrations for their effect on cell viability. Concentration-response curves (CRCs) were derived directly from the primary screen, and both potency and efficacy values were used to identify compounds with robust bioactivity profiles. We screened the NIH Chemical Genomics Center (NCGC) Pharmaceutical Collection (NPC) and Mechanism Interrogation Plate (MIPE) small molecule collections of approved and investigational compounds against these cell lines; and measured metabolically active cells after 48 hours of compound treatment as a proxy for cell viability. […] Assay Submitter: Nathalia J. Martinez, National Center for Advancing Translational Sciences, National Institutes of Health, Rockville, MD, USA; email: natalia.martinez@nih.gov Shen, M et al. Quantitative high-throughput phenotypic screening of pediatric cancer cell lines identifies multiple opportunities for drug repurposing. Oncotarget 2017 Dec 19;9(4):4758-4772. PMID 29435139.
The cells were obtained from University of North Carolina (UNC), Pediatric Preclinical Testing Program (PPT), and Coriell Institute (CI). qHTS cell viability assay: Cells were assayed in growth media at a density of 500-1,000 cells/well. Five microliters of cells were dispensed into 1,536-well, white, solid-bottom, TC-treated plates (Greiner Bio One) using a multidrop dispenser and incubated at 37 degrees C, 5% CO2, under a humidified atmosphere for 5 hours. Twenty-three nanoliters of compounds and controls (neutral control DMSO or positive control bortezomib at final concentration of 2.3 µM) were subsequently transferred by Kalypsys pintool. For primary screens, the MIPE collection was tested at 11-point dilutions (final concentrations range from 0.78 nM to 46 µM) and the NPC collection at 8-point dilutions (final concentrations range from 0.59 nM to 46 µM). Compounds tested in follow-up screens were assayed at 11-point dilutions. Cells were incubated for 48 hours, followed by addition of 3 µL of CellTiter-Glo (Promega). After a 15 min incubation at room temperature, samples were analyzed for luminescence intensity using a ViewLux High-throughput CCD imager equipped with clear filters.
Potency is read from the fitted curve at half-maximal effect.

| SMILES | Potency | activity change, negative = cytotoxic |
| --- | --- | --- |
| CCCOc1ccc2c(c1)CC[C@@H]1[C@@H]2CC[C@]2(C)C(OC)CC[C@@H]12 (stereo not given in full) | inactive | – |
| CCC(C(=O)NC(=O)NC(C)=O)c1ccccc1 (stereo not given) | inactive | – |
| Cc1ccccc1C(=O)N1CC/C(=N\OS(=O)(=O)O)c2ccc(Cl)cc21 | inactive | – |
| CCCCCCCCCCCCCCCCCCNC(=O)OC1CCN(C(=O)OC[C@H](COC(=O)N(Cc2cccc[n+]2CC)C(=O)c2ccccc2OC)OC)CC1 | 23.7 µM (active) | – |
| CN(C)C(=O)CNC(=O)Cc1ccccc1 | inactive | – |
| CC(NCCC(c1ccccc1)c1ccccc1)c1ccccc1 (stereo not given) | 26.6 µM (active) | – |
| CCCC(=O)O[C@]1(C(=O)COC(=O)CC)CC[C@H]2[C@@H]3CCC4=CC(=O)CC[C@]4(C)[C@H]3[C@@H](O)C[C@@]21C | inactive | – |
| COc1cc2nc(Cl)nc(N)c2cc1OC | inactive | – |
| COC(=O)c1cc(Cl)ccc1NS(=O)(=O)C(F)(F)F | inactive | – |
| CCCc1ccc(OCC(=O)N2CCN(C(=O)COc3ccc(CCC)cc3OC)CC2)c(OC)c1 | inactive | – |
| CCOCCn1c(C2CCN(CCc3ccc(C(C)(C)C(=O)O)cc3)CC2)nc2ccccc21 | inactive | – |
| O=C1CC[C@H](C(=O)N2CCCCC2)N1 | inactive | – |
| NCCCC(N)CC(=O)NCC1NC(=O)C(CO)NC(=O)C(N)CNC(=O)C(C2CCN=C(N)N2)NC(=O)C(=CNC(N)=O)NC1=O (stereo not drawn) (H-[Dap]S[Dap](ξβ3hOrn)[ΔAla(3-NHCONH2)][X10]; lactam 1-C; configuration not given here) | – | 29.1% [at 0.597 µM] (inactive) |
| O=[N+]([O-])c1cncn1CCN1CCOCC1 | inactive | – |
| C[C@H]1C[C@@H]2[C@H]([C@@H](O)C[C@@]3(C)[C@H]2CC[C@]3(O)C(=O)CO)[C@@]2(C)C=CC(=O)C=C12 | inactive | – |
| C[N+]1(CC2COC(c3ccccc3)(c3ccccc3)O2)CCCCC1 (stereo not given) | inactive | – |
| CC(C)C(=O)OCc1cccc(OC(=O)[C@@H]2N3C(=O)[C@@H](NC(=O)Cc4ccccc4)[C@H]3SC2(C)C)c1 | inactive | – |
| CCCC(=O)Nc1ccc(O)c(C(C)=O)c1 | inactive | – |
| CC(=O)N(c1onc(C)c1C)S(=O)(=O)c1ccc(N)cc1 | inactive | – |
| O=C(O)c1[nH]n(-c2ccc(S(=O)(=O)O)cc2)c(=O)c1N=Nc1ccc(S(=O)(=O)O)cc1 | inactive | – |

| SMILES | Potency | activity change, negative = cytotoxic |
| --- | --- | --- |
| O=C(OCC(COC(=O)c1cccnc1)(COC(=O)c1cccnc1)COC(=O)c1cccnc1)c1cccnc1 | inactive | – |
| Cc1ccc(-c2ccccc2C#N)cc1 | inactive | – |
| Oc1cccc2[nH]ccc12 | inactive | – |
| NS(=O)(=O)c1cc2c(cc1Cl)CN(C1CCCCC1)C2=O | inactive | – |
| CC1(C)S[C@@H]2[C@H](NC(=O)C(c3ccccc3)S(=O)(=O)O)C(=O)N2[C@H]1C(=O)O (stereo not given in full) | inactive | – |
| CNC[C@H](O)[C@@H](O)[C@H](O)[C@H](O)CO | inactive | – |
| O=C(CCCl)NCc1ccccc1 | inactive | – |
| O=C(O)c1cn(C2CC2)c2cc(Cl)c(F)cc2c1=O | inactive | – |
| CC[N+](CC)(CC)CCOC(=O)C(C1CCCC1)C1CCCC1 | inactive | – |
| CCOC(=O)NNc1nncc2ccccc12 | inactive | – |
| CCNC(=O)[C@@H]1CCCN1C(=O)[C@H](CCCN=C(N)N)NC(=O)[C@H](CC(C)C)NC(=O)CNC(=O)[C@H](Cc1ccc(O)cc1)NC(=O)[C@H](CO)NC(=O)[C@H](Cc1c[nH]c2ccccc12)NC(=O)[C@H](Cc1cnc[nH]1)NC(=O)[C@@H]1CCC(=O)N1 ([pGlu]HWSYGLRP-NHEt) | inactive | – |
| CCOC(=O)C(=O)CCCCCCl | inactive | – |
| O=C1CC2(CCCC2)CC(=O)N1CCNCC1COc2ccccc2O1 (stereo not given) | inactive | – |
| N#CSCC(=O)O | inactive | – |
| COc1c(N2C[C@@H]3CCCN[C@@H]3C2)c(F)cc2c(=O)c(C(=O)O)cn(C3CC3)c12 | inactive | – |
| Nc1ncnc2c1ncn2Cc1c(F)cccc1Cl | inactive | – |
| O=C1CCCc2c(O)cccc21 | inactive | – |
| c1ccc(C(O[C@H]2CCCN(CCc3ccc4c(c3)OCO4)C2)c2ccccc2)cc1 | inactive | – |
| CC(C)Cc1ccc(C(C)C(=O)OCc2ccccn2)cc1 (stereo not given) | inactive | – |
| CC1(C)OC(=O)Nc2ccc(Br)cc21 | inactive | – |
